The text below walks through data of PubChem BioAssay (NCATS).

Test [1] deals with 3',5'-cyclic-AMP phosphodiesterase 4B (Homo sapiens) (UniProt Q07343). The test is described as follows: qHTS Assay for Inhibitors of PDE-IV (AID 607; active = well fitted activation curve with a large enough effect in the main read-out, with a control signal flat, not every such curve was filed as active; note: potency is the fitted concentration of half-maximal effect). The method, boiled down:
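The readout is membrane depolarisation from a cAMP-sensing CNG channel, detected with a potential dye at ex 535/em 590. Cells were HEK293-derived (endogenous PDE-IV) at 1000 cells/well, titrated up to 22.9 uM final.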

For test [2], the target named is Ubiquitin carboxyl-terminal hydrolase 1 (Homo sapiens) (UniProt O94782). Description: Inhibitors of USP1/UAF1: Pilot qHTS (AID 504865). Note: nearly all actives have a fitted effect of over 35% in size. Note: potency is the fitted concentration of half-maximal effect. An outline of the steps:
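Enzyme-free wells gave the negative control, while test wells held 1nM USP1/UAF1 preincubated with compound for 15 min at room temperature. Ub-Rho at 150nM final started the reaction, and fluorescence at 480/540 nm was recorded kinetically.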
A general note: qHTS replaces the single test concentration by a dilution series.

A short description of test [3]: AP1 Signaling Pathway (AID 357; active = well fitted curve in either direction with a large enough effect, not every such curve was filed as active;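 note: ME-180 reporter cells stimulated with EGF at its EC50 level; % is set by controls: 0 for no effect and ±100 for the full control effect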). An outline of the steps: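 First, ME-180 AP-1-bla cells were cultured overnight at 37 °C in low-serum Opti-MEM. Next, titrated compounds with EC50 EGF were incubated 5 hours. Finally, CCF4 was added for 2.5 hours and the 460/530 nm ratio recorded.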
A short description of test [4]: NFAT Signaling Pathway (AID 444; active = well fitted curve in either direction with a large enough effect, not every such curve was filed as active;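 note: carbachol stimulus at about its EC50 of 1 µM final; % is set by controls: 0 for no effect and ±100 for the full control effect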). Particulars: Jurkat NFAT-bla M1, carbachol, beta-lactamase ratio, 5 h; at 38 µM (top of the series). The method, boiled down: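 Read-out: CCF4 FRET ratio (460 nm/530 nm) after 1 h RT dye loading, used for %activity and AC50 from titration series. Cells: Jurkat NFAT-β-lactamase/M1 line, treated with compound plus 1 uM carbachol for 5 h, 37 °C.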

A short description of test [5]: Stat Signaling Pathway (AID 446; active = well fitted curve in either direction with a large enough effect, not every such curve was filed as active;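 note: ME-180 cervical cancer cells given 40 pM IL-6 alongside compound; SIE-controlled beta-lactamase reporter measured as 460/530 nm FRET emission ratio; % is set by controls: 0 for no effect and ±100 for the full control effect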). An outline of the steps:
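Screening format detects activators and inhibitors alike: ME-180 SIE-bla cells stimulated at 40 pM IL-6 for 5 hrs with compound, then dual-emission beta-lactamase read at 405 nm excitation.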

The target of test [6] is Glucocorticoid receptor (Homo sapiens) (UniProt P04150). Description: GR-GFP Redistribution (AID 450;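 active = compounds whose dose series gives a full or clear partial fitted curve of increased nuclear translocation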; note: potency is the fitted concentration of half-maximal effect). The conditions noted are these: U2OS GR-GFP nuclear translocation, laser cytometry, 2 h.
For test [7] the target is unchanged. Description: GR-EFC Redistribution (AID 451; calls by dose curve; note: potency is the fitted concentration of half-maximal effect). Particulars: CHO-K1 GR-EFC translocation, beta-gal luminescence, 2 h. The method, boiled down:
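Translocation of GR-ED fusion to nuclear EA restores b-gal, read by luminescence after 1 h room-temperature detection. Engineered CHO-K1 biosensor cells, 1,000/well, exposed 2 h at 37 C to titrations up to 46 uM final.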

Test [8] concerns the target Guanine nucleotide-binding protein G(i) subunit alpha-1 (Homo sapiens) (UniProt P63096). The test is described as follows: qHTS Assay for Inhibitors of RGS12 GoLoco Motif Activity (Green Fluorophore) (AID 879).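 Note: 0% = labeled peptide with Gαi1 and full inhibition = labeled peptide alone without protein; negative values mean loss of peptide binding seen as reduced polarization.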 The method, boiled down:
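Fluorescence polarization assay: 50 nM Gαi1 with 10 nM FITC-labeled RGS12 GoLoco peptide in 10 mM Tris pH 7.5, 150 mM NaCl, 0.1 mM GDP, 0.05% NP40, 10 min at room temperature with compound.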

Test [9] concerns the target Pyruvate kinase (Leishmania mexicana) (UniProt Q27686). The test is described as follows: qHTS Validation Assay for Inhibitors of Leishmania Mexicana Pyruvate Kinase (AID 945).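 Note: 0% = DMSO only neutral control wells.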 An outline of the steps: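 Luminescent ATP detection (PKLight) after a 1 h room-temperature reaction of 0.2 nM LmPYK E451W mutant with 0.5 mM PEP and 0.1 mM ADP at pH 7.2. Activity is normalized to DMSO-only control wells.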

The target of test [10] is Pyruvate kinase PKM (Homo sapiens) (UniProt P14618). Description: qHTS Assay for Activators of Human Muscle Pyruvate Kinase (AID 954; active = well fitted curve in the direction sought with a large enough effect, not every such curve was filed as active;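 note: 0% = uninhibited enzyme and -100% = no enzyme or full thiadiazolimine inhibition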). An outline of the steps:
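Reaction: 0.1 nM purified PKM2 with 0.5 mM phosphoenolpyruvate and 0.1 mM ADP, room temperature, 1 h. Readout: luciferase-based ATP luminescence after stop reagent. Activators judged against a 0.3 nM enzyme column.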

The target in test [11] is Alpha-galactosidase A (Homo sapiens) (UniProt P06280). The test is described as follows: Counterscreen for Glucocerebrosidase Inhibitors: qHTS Assay for Human alpha-Galactosidase at pH 4.5 (AID 992). Note: 0% is about no effect. An outline of the steps: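 Concentration-response curves (0.7 nM to 77 uM final) were modeled with the Hill equation to give AC50. Reactions: 2 nM enzyme, 80 uM fluorogenic alpha-galactoside, pH 4.5 citric acid buffer, 20 min, room temperature.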
A general note: The purpose of a counterscreen is to sort out artefacts and off-target activity.

Test [12] deals with alpha-glucosidase (Oryza sativa, rice) (UniProt Q653V4). Description: Counterscreen for Glucocerebrosidase Inhibitors: qHTS Assay for Rice alpha-Glucosidase at pH 5.0 (AID 997).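 Note: 0% = full activity with enzyme and -100% = basal without enzyme.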 The method, boiled down:
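Rice alpha-glucosidase (4 nM final) with 400 uM 4-methylumbelliferyl-alpha-D-glucopyranoside in citrate buffer pH 5.0, 20 min at room temperature, stopped at pH 10; fluorescence 365/440 nm, compounds 0.7 nM–77 uM, AC50 from Hill fits.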

In test [13] the target is Alpha-galactosidase (Coffea arabica) (UniProt Q42656). The test is described as follows: Counterscreen for Glucocerebrosidase Inhibitors: qHTS Assay for Coffee Bean alpha-Galactosidase at pH 5.9 (AID 998).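 Note: plate controls were uninhibited enzyme for no effect and no-enzyme basal signal for full effect.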 The method, boiled down:
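Compounds were titrated from 0.7 nM to 77 uM against green coffee bean alpha-galactosidase (2 nM) using 80 uM fluorogenic 4-methylumbelliferyl substrate. After 20 min at room temperature, reactions were stopped at pH 10 and read by fluorescence.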

The target of test [14] is Mitogen-activated protein kinase 10 (Mus musculus) (UniProt Q61831). Description: JNK3 AlphaScreen Assay (AID 530; active = well fitted curve in either direction with a large enough effect, not every such curve was filed as active;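 note: kinase came from lysate of stimulated human HepG2 cells; signal reports phosphorylation of biotinylated GST-cJun 1-79 at Ser73 with 10 µM ATP; % is set by controls: 0 for no effect and ±100 for the full control effect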). An outline of the steps: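 Room-temperature AlphaScreen kinase assay; pre-activated HepG2 lysate as JNK3 source, biotin-GST-cJun(1-79) substrate, 10 uM ATP, compound 15 min preincubation.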
For orientation: In Alpha technology, singlet oxygen from a donor bead excites a nearby acceptor bead.

For test [15], the target named is Luciferin 4-monooxygenase (Photinus pyralis) (UniProt P08659). Description: Biochemical firefly luciferase enzyme assay for NPC (AID 624030).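 Note: purified P. pyralis luciferase at 10 nM with luciferin and ATP substrate; 0% = DMSO and -100% = full luciferase inhibition by PTC124 control; nearly all actives have a fitted effect of over 70% in size.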 An outline of the steps: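 Direct inhibition of firefly luciferase enzyme (10 nM final, 50 mM Tris Acetate) assessed by luminescence within 5 minutes. Percent activity scaled between DMSO and PTC124 positive control, with concentration-effect curves classified by fit quality and response.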

Test [16] is described as follows: qHTS profiling for inhibitors of Plasmodium falciparum proliferation (AID 504749).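 Note: 0% = DMSO vehicle and full inhibition = artemisinin control; nearly all actives have a fitted effect of over 60% in size.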 Particulars: P. falciparum in erythrocytes, SYBR Green DNA, 72 h, at 28.7 µM (top of the series). The method, boiled down: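 Three-day growth assay of blood-stage parasites in erythrocytes (0.3% parasitemia, 2.5% hematocrit) at 37 C, 5% CO2, quantified by SYBR Green DNA staining after overnight detergent lysis.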

The nature of test [17]: Primary qHTS for inhibitors of SARS-S pseudo-typed particle cell entry (AID 1479145; calls by dose curve; note: nearly all actives have a fitted effect of over 45% in size; note: potency is the fitted concentration of half-maximal effect). The conditions noted are these: outcome: dose series up to 57.1 µM unless noted.
Test [18] is described as follows: Primary qHTS for Huh7 cytotoxicity: counterscreen for inhibitors of MERS-S pseudotyped particle cell entry (AID 1479147; calls by dose curve). Particulars: outcome: dose series up to 57.1 µM unless noted.
Test [19] can be described thus: Primary qHTS for Vero E6 cytotoxicity: counterscreen for inhibitors of SARS-S pseudo-typed particle cell entry (AID 1479150; calls by dose curve). The conditions noted are these: outcome: dose series up to 57.1 µM unless noted.

The structures appear in SMILES notation. A number with no mark means an inactive call. Inconclusive results are not listed. Calls of active or inactive are those of the source. Unless noted, calls come from the whole dose curve; as a rule, active = well fitted curve in the direction sought with a large enough effect; inconclusive = small, poorly fitted or top-dose-only effect, or another doubt; inactive = no such curve, though single readings can be large; an effect the other way counts as inactive or inconclusive.

Luciferin 4-monooxygenase (Photinus pyralis), sequence (P08659 whole entry, looked up): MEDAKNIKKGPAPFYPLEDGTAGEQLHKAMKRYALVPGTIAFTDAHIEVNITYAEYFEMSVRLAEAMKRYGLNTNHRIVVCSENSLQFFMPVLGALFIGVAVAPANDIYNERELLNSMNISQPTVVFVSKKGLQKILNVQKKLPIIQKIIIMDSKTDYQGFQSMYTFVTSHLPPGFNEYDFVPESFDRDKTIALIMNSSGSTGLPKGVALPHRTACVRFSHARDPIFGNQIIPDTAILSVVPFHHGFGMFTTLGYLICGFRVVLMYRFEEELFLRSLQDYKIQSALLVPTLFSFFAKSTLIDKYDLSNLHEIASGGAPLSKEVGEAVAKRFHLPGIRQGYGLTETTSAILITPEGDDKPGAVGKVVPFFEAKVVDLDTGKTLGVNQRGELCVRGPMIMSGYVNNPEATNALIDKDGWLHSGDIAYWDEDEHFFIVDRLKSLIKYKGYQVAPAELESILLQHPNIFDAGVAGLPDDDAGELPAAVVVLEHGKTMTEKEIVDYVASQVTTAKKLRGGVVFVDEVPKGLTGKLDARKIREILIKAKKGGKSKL
Ubiquitin carboxyl-terminal hydrolase 1 (Homo sapiens), sequence (O94782 whole entry, looked up): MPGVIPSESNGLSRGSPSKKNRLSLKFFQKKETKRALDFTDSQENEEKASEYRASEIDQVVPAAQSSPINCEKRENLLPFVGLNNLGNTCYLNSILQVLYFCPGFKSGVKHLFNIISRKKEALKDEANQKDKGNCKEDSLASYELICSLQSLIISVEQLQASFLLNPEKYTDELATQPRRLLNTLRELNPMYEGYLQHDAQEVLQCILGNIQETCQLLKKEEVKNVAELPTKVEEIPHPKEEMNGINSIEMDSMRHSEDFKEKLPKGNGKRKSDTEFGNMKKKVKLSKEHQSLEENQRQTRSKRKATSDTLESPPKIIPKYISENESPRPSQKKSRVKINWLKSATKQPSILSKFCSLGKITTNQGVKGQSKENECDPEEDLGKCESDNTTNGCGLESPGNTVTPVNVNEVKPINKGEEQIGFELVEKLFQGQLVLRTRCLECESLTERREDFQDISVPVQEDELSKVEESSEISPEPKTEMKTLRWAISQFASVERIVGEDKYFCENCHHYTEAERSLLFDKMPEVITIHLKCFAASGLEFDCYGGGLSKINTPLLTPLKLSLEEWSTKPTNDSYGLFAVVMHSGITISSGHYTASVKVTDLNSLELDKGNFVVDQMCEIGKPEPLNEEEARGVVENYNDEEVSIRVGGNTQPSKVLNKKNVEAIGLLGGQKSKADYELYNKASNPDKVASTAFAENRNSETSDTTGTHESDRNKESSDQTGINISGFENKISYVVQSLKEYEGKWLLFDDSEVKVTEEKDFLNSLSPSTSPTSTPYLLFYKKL
Alpha-galactosidase (Coffea arabica), sequence (Q42656 whole entry, looked up): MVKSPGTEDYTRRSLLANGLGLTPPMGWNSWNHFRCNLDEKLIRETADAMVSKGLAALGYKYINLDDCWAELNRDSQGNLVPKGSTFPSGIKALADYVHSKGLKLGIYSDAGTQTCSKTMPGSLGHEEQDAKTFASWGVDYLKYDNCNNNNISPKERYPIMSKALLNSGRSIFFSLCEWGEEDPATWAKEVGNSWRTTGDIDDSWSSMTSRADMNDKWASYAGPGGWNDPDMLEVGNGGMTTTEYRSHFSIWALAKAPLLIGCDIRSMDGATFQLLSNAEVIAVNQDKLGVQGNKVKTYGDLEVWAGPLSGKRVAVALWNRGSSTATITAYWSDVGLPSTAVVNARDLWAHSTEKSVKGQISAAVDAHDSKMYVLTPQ
Alpha-galactosidase A (Homo sapiens), sequence (P06280 whole entry, looked up): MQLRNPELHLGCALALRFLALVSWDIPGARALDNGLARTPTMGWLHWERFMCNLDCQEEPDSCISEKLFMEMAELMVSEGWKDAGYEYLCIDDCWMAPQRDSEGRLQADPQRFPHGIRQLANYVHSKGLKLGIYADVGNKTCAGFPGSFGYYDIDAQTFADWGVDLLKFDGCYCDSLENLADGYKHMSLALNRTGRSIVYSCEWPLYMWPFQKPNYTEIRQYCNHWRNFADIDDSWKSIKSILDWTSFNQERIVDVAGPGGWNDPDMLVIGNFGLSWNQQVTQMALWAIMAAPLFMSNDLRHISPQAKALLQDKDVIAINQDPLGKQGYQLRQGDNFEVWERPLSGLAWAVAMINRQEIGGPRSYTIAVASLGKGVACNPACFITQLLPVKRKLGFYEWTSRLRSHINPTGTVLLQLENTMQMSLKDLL
3',5'-cyclic-AMP phosphodiesterase 4B (Homo sapiens), sequence (Q07343 whole entry, looked up): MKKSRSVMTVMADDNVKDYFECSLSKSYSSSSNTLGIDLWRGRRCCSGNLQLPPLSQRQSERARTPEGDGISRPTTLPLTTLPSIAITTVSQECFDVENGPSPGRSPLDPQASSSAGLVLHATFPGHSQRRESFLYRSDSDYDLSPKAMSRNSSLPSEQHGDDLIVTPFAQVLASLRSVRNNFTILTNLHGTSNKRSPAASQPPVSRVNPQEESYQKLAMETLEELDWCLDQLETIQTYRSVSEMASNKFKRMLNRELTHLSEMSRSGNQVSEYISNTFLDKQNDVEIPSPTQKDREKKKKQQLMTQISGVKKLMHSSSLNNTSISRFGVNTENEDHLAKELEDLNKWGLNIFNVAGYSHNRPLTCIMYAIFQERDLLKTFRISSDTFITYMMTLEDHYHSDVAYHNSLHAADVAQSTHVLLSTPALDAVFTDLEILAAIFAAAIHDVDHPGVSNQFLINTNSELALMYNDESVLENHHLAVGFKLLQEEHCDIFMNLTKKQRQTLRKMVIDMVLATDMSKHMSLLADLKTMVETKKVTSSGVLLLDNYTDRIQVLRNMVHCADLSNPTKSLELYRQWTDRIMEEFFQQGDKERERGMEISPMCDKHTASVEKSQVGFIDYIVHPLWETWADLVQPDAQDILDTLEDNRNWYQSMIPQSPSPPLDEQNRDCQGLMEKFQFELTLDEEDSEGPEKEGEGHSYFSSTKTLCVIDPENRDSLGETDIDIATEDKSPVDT
Guanine nucleotide-binding protein G(i) subunit alpha-1 (Homo sapiens), sequence (P63096 whole entry, looked up): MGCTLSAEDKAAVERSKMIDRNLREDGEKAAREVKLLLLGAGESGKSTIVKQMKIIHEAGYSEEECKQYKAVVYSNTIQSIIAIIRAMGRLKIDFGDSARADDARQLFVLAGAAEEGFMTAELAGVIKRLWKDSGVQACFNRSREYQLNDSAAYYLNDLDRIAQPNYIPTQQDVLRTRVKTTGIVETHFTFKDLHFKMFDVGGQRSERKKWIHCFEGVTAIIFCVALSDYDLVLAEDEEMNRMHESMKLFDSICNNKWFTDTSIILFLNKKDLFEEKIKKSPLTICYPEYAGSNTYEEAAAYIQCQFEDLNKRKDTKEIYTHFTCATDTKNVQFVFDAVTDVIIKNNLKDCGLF
Pyruvate kinase (Leishmania mexicana), sequence (Q27686 2-499 E452W): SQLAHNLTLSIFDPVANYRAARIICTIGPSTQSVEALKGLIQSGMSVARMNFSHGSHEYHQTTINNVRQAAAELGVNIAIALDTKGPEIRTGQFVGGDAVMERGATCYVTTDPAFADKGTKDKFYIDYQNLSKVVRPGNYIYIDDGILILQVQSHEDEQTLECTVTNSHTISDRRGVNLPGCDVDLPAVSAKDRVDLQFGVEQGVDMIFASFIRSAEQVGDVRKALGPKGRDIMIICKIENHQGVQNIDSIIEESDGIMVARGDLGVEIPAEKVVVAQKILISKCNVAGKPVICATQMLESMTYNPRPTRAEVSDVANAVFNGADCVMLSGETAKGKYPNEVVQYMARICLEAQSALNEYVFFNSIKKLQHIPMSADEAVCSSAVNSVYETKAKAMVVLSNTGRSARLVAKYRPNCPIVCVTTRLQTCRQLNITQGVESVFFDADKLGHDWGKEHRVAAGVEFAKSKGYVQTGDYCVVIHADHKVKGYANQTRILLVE
Glucocorticoid receptor (Homo sapiens), sequence (P04150 whole entry, looked up): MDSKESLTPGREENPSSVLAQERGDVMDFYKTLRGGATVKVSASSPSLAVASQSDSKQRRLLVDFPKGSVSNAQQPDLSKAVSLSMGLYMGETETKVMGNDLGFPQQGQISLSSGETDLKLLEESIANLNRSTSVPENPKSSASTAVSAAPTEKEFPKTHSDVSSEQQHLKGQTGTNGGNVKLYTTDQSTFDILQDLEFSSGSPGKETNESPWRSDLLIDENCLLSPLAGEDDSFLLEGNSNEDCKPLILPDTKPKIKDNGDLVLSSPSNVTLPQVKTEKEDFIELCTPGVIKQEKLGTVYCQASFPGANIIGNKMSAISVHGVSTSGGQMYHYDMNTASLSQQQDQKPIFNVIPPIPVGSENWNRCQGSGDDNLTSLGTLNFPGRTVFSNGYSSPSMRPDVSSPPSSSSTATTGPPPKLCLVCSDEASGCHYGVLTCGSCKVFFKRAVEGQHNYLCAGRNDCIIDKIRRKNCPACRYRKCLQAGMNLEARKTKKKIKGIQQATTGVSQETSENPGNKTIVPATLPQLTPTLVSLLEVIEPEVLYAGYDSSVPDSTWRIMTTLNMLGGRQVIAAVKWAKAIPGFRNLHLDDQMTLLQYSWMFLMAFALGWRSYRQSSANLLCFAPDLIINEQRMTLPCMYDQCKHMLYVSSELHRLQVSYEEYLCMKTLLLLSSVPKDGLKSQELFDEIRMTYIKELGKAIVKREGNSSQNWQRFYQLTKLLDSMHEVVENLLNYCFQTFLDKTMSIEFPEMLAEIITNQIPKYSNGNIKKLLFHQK

`CC[C@@H](CO)NC(=O)[C@H]1C=C2c3cccc4c3c(cn4C)C[C@H]2N(C)C1`: the Potency result in test [1] is “inactive”. For the same compound, in test [2], the Potency is 35.5 µM (active).

As for `CCCN(CCC)C(=O)Cc1c(-c2ccc(Cl)cc2)nc2c(Cl)cc(Cl)cn12`, the compound was called inactive in test [3], in [5], in [8], in [10], in [11] and in [12]. For the same compound, the compound was called inactive in test [13]. Also, the activity change, negative = inhibition in test [4] is 7.25%. The Potency in test [6] is over 46 µM; in test [7] it was over 46 µM; in test [1], 2.51 µM (active). In test [9], the Potency result was “inactive”.

In the case of `COc1cc(C=C(C#N)C#N)cc(O)c1O`, the outcome in [3], in test [5], in [14], in test [8], in [10] and in test [11] was inactive. In addition, the result in test [12] and in [13] was inactive. In test [4], the activity change, negative = inhibition was -29.4%. The Potency in test [6] and in test [7] was over 46 µM each time. The Potency result in [9] is “inactive”.

Turning to `CCCC[N+]1(C)C2CC(OC(=O)C(CO)c3ccccc3)CC1C1OC12` (centres undefined), the Potency result in test [2] and in [15] was “inactive” each time. Besides, the activity, negative = inhibition was -8.81% in [16] (parasite line A) and -5.62% in [16] (parasite line B).

As for `CCN(CC)C(=O)N[C@@H]1C[C@@H]2c3cccc4[nH]cc(c34)C[C@H]2N(C)C1`, the Potency result in [15] was “inactive”.

Regarding `Cc1cc(/C=C/C#N)cc(C)c1Nc1ccnc(Nc2ccc(C#N)cc2)n1`, in test [17], the Potency was 22.4 µM (active).

In the case of `OC[C@H]1O[C@@H](OCCc2ccc(O)cc2)[C@H](O)[C@@H](O)[C@@H]1O`, the Potency entry in [17], in [18] and in [19] was “inactive” each time.

Regarding `CC12CCC3C(CCC4=C(O)C(=O)CCC43C)C1CCC2=O` (centres undefined), the Potency result in test [2] and in [15] was “inactive” in each case.

As to `NCC#Cc1ccccc1`, the compound was called inactive in [3], in test [5], in test [14], in [8], in [10] and in test [11]. Further, the compound was classed as inactive in test [12] and in [13]. Moreover, in [4], the activity change, negative = inhibition is 3.19%. Further, the Potency in [6] and in test [7] was over 46 µM in each case. Besides, the Potency entry in test [1] and in test [9] was “inactive” each time.

Take `CCCCN1C2CCC1CC(OC(c1ccc(F)cc1)c1ccc(F)cc1)C2` (centres undefined): the compound was classed as inactive in [8], in [10], in test [11], in test [12] and in [13]. The Potency result in test [9] was “inactive”.

As to `CCOC(=O)C=C(C)C=CC[C@@H](C)CCCC(C)C`, the Potency entry in test [17], in test [18] and in test [19] was “inactive” throughout.
